Reference: PubChem BioAssay (EPA / NIEHS)
Inconclusive results are not listed. Active and inactive are the calls of the source. The calls were made as follows, unless noted: active = hit-call score of the fitted dose curve at least 0.9, where 1 is the maximum; inactive = score below 0.9.

Assays:
[1] = read-out: Macrophage colony-stimulating factor (MCSF), CSF1 (gene 1435); test: BSK_LPS_MCSF: BioMAP Diversity Plus: LPS Assay for Macrophage colony-stimulating factor (MCSF) Biomarker Activity (AID 2283083); conditions: primary human HUVEC with PBMC; actives raise or lower the signal
How it was run: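 ELISA readout of M-CSF after 24 h compound exposure in a human endothelial/PBMC co-culture. Activity, in either direction, is fitted relative to DMSO vehicle.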

[2] = read-out: Tissue Factor, F3 (gene 2152); test: BSK_LPS_TissueFactor: BioMAP Diversity Plus: LPS Assay for Tissue Factor Biomarker Activity (AID 2283084); conditions: primary human HUVEC with PBMC; actives raise or lower the signal
How it was run: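 ELISA signal for cell-surface Tissue Factor (CD142) was read 24 h after compound dosing of an LPS-stimulated human endothelial–PBMC primary co-culture. Gain or loss of signal was scored relative to DMSO.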

[3] = read-out: Tumor necrosis factor (Homo sapiens) (UniProt P01375); test: BSK_LPS_TNFa: BioMAP Diversity Plus: LPS Assay for Tumour Necrosis Factor alpha (TNFa) Biomarker Activity (AID 2283085); conditions: primary human HUVEC with PBMC; actives raise or lower the signal
How it was run: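 Human umbilical vein endothelial cells co-cultured with PBMC were exposed to test chemical and TNFa measured by ELISA 24 h after dosing. Bidirectional curve fitting was done relative to DMSO as negative control and baseline.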

[4] = read-out: Vascular cell adhesion molecule 1 (VCAM1), VCAM1 (gene 7412); test: BSK_LPS_VCAM1: BioMAP Diversity Plus: LPS Assay for Vascular cell adhesion molecule 1 (VCAM1) Biomarker Activity (AID 2283086); conditions: primary human HUVEC with PBMC; actives raise or lower the signal
How it was run: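 Human umbilical vein endothelial cells co-cultured with peripheral blood mononuclear cells under LPS stimulation were exposed to test chemical for 24 h. VCAM-1 levels were then measured by ELISA, with bidirectional curve fitting relative to DMSO as negative control and baseline.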

CD38, CD38 (gene 952) = test: BSK_SAg_CD38: BioMAP Diversity Plus: SAg Assay for CD38 Biomarker Activity (AID 2283087); conditions: primary human HUVEC with PBMC; actives raise or lower the signal
How it was run: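 Fluorescence ELISA of cell-surface CD38 served as the read-out, with either increase or decrease fitted against DMSO controls. Cells were a human umbilical vein endothelium plus PBMC co-culture under SEB/TSST-1 stimulation, measured 24 h after dosing.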

CD40, CD40 (gene 958) = test: BSK_SAg_CD40: BioMAP Diversity Plus: SAg Assay for CD40 Biomarker Activity (AID 2283088); conditions: primary human HUVEC with PBMC; actives raise or lower the signal
How it was run: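 Compounds were dosed onto a human primary endothelial–PBMC co-culture, and after 24 h CD40 was quantified by ELISA using a fluorescence signal. Activity in either direction was fitted relative to DMSO.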

CD69, CD69 (gene 969) = test: BSK_SAg_CD69: BioMAP Diversity Plus: SAg Assay for CD69 Biomarker Activity (AID 2283089); conditions: primary human HUVEC with PBMC; actives raise or lower the signal;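 as to AC50: cell surface CD69 protein quantified by ELISA with fluorescence detection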
How it was run: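 ELISA, fluorescence read-out: CD69 on human umbilical vein endothelial cell + PBMC co-culture, 24 h post-dosing. Gain or loss of signal fitted bidirectionally against DMSO baseline.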

[5] = read-out: Monocyte Chemoattractant Protein-1 (MCP1), CCL2 (gene 6347); test: BSK_SAg_MCP1: BioMAP Diversity Plus: SAg Assay for Monocyte Chemoattractant Protein-1 (MCP1) Biomarker Activity (AID 2283090); conditions: primary human HUVEC with PBMC; actives raise or lower the signal
How it was run: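 MCP-1 levels in the endothelial–PBMC SAg co-culture were quantified by ELISA at 24 h post-dosing; both increases and decreases versus DMSO scored. Cytotoxicity monitored by SRB total protein in parallel cultures.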

[6] = read-out: E-selectin (Homo sapiens) (UniProt P16581); test: BSK_SAg_Eselectin: BioMAP Diversity Plus: SAg Assay for Eselectin Biomarker Activity (AID 2283091); conditions: primary human HUVEC with PBMC; actives raise or lower the signal
How it was run: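 Co-culture: HUVEC + PBMC. Dose compound; 24 h. ELISA for E-selectin. Bidirectional fit vs DMSO.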

[7] = read-out: Monokine induced gamma interferon (MIG), CXCL9 (gene 4283); test: BSK_SAg_MIG: BioMAP Diversity Plus: SAg Assay for Monokine induced gamma interferon (MIG) Biomarker Activity (AID 2283092); conditions: primary human HUVEC with PBMC; actives raise or lower the signal
How it was run: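 ELISA readout of MIG/CXCL9; primary human umbilical vein endothelial cells co-cultured with peripheral blood mononuclear cells; 24 h post-dose; gain/loss fit vs DMSO baseline.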

[8] = read-out: Interleukin-8 (IL8), CXCL8 (gene 3576); test: BSK_SAg_IL8: BioMAP Diversity Plus: SAg Assay for Interleukin-8 (IL8) Biomarker Activity (AID 2283094); conditions: primary human HUVEC with PBMC; actives raise or lower the signal
How it was run: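 Human umbilical vein endothelial cells co-cultured with peripheral blood mononuclear cells; IL-8 measured by ELISA 24 h after chemical dosing. Bidirectional concentration-response fitting used DMSO as negative control and activity baseline.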

[9] = BSK_SAg_Proliferation: Cell Proliferation Assessment in the BioMAP Diversity Plus: SAg Assay (AID 2283095); conditions: primary human HUVEC with PBMC;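 also: relative cell number as total protein by SRB absorbance in sub-confluent culture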
How it was run: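 Human umbilical vein endothelial cells co-cultured with peripheral blood mononuclear cells; total protein measured by sulforhodamine B staining (0.1% SRB after 10% TCA fixation), absorbance at 560 nm, at 96 h. Bidirectional fit against DMSO baseline.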

[10] = BSK_SAg_SRB: Viability Assessment in the BioMAP Diversity Plus: SAg Assay (AID 2283096); conditions: primary human HUVEC with PBMC;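 also: cells read one day after compound addition; hits may be either gain or loss of signal compared with DMSO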
How it was run: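 Total protein by sulforhodamine B staining, 24 h after dosing, in HUVEC–PBMC co-culture; DMSO-referenced bidirectional fitting.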

[11] = molecular target: human CYP2A6, CYP2A6 (gene 1548) (UniProt P11509); test: NVS_ADME_hCYP2A6: NovaScreen (NVS) CYP450-related Enzyme Activity (ADME) Assay for human CYP2A6 (AID 2283099; active = hit-call score of the fitted dose curve at least 0.9, where 1 is the maximum)
human CYP2A6, CYP2A6 (gene 1548), sequence (P11509 whole entry, looked up): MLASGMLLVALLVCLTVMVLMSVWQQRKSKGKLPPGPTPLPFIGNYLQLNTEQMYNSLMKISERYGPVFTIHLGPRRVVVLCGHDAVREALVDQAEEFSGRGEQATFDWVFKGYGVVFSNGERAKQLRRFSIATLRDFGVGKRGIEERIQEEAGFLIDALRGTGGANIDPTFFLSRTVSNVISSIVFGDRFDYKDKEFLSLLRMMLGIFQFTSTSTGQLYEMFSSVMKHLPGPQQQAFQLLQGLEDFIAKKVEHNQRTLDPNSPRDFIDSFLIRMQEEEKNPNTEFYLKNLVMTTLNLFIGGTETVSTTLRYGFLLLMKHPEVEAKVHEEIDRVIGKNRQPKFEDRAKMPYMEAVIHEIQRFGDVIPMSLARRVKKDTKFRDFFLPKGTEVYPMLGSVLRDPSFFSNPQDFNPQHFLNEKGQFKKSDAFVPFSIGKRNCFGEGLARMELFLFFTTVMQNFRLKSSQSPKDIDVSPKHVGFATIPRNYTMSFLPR
How it was run: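 Fluorescent substrate turnover by recombinant CYP2A6 (insect cell source), 0.5 h read. Screen: 10 uM, duplicate; threshold hits (e.g. 30% inhibition) → singleton concentration-response, top 20 uM. Positive and negative controls on every plate.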

[12] = molecular target: human CYP1A1, CYP1A1 (gene 1543) (UniProt P04798); test: NVS_ADME_hCYP1A1: NovaScreen (NVS) CYP450-related Enzyme Activity (ADME) Assay for human CYP1A1 (AID 2283100; active = hit-call score of the fitted dose curve at least 0.9, where 1 is the maximum)
human CYP1A1, CYP1A1 (gene 1543), sequence (P04798 whole entry, looked up): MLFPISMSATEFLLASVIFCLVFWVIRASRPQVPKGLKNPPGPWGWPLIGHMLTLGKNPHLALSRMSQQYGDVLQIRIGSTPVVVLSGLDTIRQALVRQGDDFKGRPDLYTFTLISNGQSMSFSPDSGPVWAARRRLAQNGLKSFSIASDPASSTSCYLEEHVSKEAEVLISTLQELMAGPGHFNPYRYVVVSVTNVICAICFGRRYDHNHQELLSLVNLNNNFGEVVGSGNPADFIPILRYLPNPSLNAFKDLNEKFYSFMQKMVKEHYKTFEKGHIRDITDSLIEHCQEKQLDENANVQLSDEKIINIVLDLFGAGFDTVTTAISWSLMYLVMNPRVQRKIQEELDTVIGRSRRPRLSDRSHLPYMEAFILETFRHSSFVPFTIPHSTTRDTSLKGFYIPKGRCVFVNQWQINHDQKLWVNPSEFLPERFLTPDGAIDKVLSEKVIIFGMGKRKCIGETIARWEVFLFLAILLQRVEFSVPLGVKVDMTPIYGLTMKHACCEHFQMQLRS
How it was run: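 Recombinant hCYP1A1 + fluorogenic substrate, cell-free; 1 h; fluorescence read. Single-point 10 uM (duplicate) → concentration series, max 20 uM. Acetonitrile negative control.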

[13] = molecular target: human CYP2B6, CYP2B6 (gene 1555) (UniProt P20813); test: NVS_ADME_hCYP2B6: NovaScreen (NVS) CYP450-related Enzyme Activity (ADME) Assay for human CYP2B6 (AID 2283101; active = hit-call score of the fitted dose curve at least 0.9, where 1 is the maximum)
human CYP2B6, CYP2B6 (gene 1555), sequence (P20813 whole entry, looked up): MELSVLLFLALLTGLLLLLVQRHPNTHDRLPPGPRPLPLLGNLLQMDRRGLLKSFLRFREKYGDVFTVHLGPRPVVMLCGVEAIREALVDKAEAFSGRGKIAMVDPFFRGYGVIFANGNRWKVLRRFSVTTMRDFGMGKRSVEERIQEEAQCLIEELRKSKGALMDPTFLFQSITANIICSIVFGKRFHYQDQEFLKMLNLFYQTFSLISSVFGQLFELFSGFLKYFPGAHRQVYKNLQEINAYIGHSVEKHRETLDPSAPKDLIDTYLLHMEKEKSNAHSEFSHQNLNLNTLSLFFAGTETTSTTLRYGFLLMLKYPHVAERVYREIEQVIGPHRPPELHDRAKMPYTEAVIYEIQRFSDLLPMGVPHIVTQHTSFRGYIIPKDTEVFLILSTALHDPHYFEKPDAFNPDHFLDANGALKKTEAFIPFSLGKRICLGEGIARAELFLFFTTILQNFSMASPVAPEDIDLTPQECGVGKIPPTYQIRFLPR
How it was run: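 Fluorescence-based enzyme activity of recombinant human CYP2B6, measured 1 h post-dose against acetonitrile vehicle baseline. Screened at a single concentration of 10 uM in duplicate before concentration-response follow-up.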

[14] = molecular target: human CYP1A2, CYP1A2 (gene 1544) (UniProt P05177); test: NVS_ADME_hCYP1A2: NovaScreen (NVS) CYP450-related Enzyme Activity (ADME) Assay for human CYP1A2 (AID 2283102; active = hit-call score of the fitted dose curve at least 0.9, where 1 is the maximum;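 also: fluorescence from turnover of a fluorogenic substrate by recombinant insect-cell CYP1A2; potency for inhibition since loss of fluorescence marks reduced CYP1A2 activity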)
human CYP1A2, CYP1A2 (gene 1544), sequence (P05177 whole entry, looked up): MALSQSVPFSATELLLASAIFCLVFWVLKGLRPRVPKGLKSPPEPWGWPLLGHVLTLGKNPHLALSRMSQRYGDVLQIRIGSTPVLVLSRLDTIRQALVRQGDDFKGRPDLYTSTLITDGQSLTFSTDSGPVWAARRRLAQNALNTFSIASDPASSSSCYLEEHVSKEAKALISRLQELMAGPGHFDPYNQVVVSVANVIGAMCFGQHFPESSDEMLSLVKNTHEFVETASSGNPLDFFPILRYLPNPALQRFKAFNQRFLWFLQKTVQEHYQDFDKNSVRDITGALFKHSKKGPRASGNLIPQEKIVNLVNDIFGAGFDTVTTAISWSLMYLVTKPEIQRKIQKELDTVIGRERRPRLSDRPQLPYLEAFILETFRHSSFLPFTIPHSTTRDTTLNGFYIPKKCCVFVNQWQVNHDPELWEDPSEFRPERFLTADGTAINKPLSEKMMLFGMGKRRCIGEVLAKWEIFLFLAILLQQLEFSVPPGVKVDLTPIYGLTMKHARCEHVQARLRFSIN
How it was run: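 rec. hCYP1A2 (insect cells), cell-free; fluorogenic substrate; 0.5 h; FI read. Baseline = acetonitrile; signal loss = inhibition. 10 uM duplicate primary → conc. series for actives.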

[15] = molecular target: human CYP2D6, CYP2D6 (gene 1565) (UniProt P10635); test: NVS_ADME_hCYP2D6: NovaScreen (NVS) CYP450-related Enzyme Activity (ADME) Assay for human CYP2D6 (AID 2283107; active = hit-call score of the fitted dose curve at least 0.9, where 1 is the maximum)
human CYP2D6, CYP2D6 (gene 1565), sequence (P10635 whole entry, looked up): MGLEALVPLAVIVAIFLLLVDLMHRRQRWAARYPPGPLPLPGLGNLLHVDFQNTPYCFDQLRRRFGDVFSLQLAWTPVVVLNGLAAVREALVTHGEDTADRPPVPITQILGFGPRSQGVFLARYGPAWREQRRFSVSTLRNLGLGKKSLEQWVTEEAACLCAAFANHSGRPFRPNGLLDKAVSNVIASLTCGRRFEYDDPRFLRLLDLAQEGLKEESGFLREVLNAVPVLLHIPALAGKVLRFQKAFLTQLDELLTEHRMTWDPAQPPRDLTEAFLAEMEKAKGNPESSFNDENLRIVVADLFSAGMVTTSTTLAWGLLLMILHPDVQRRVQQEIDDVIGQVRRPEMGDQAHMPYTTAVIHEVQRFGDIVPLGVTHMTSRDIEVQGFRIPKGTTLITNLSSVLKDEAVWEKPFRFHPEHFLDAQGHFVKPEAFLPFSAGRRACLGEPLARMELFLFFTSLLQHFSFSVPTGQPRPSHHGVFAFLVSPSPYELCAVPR
How it was run: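 Insect-cell recombinant enzyme + fluorogenic substrate, cell-free; 1 h incubation; fluorescence intensity readout. Acetonitrile = neg. ctrl/baseline. Single-point 10 uM, duplicate; follow-up concentration series.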

[16] = molecular target: human CYP19A1, CYP19A1 (gene 1588) (UniProt P11511); test: NVS_ADME_hCYP19A1: NovaScreen (NVS) CYP450-related Enzyme Activity (ADME) Assay for human CYP19A1 (AID 2283098; active = hit-call score of the fitted dose curve at least 0.9, where 1 is the maximum;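 also: potency for inhibitors seen as loss of fluorescent enzyme signal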)
human CYP19A1, CYP19A1 (gene 1588), sequence (P11511 whole entry, looked up): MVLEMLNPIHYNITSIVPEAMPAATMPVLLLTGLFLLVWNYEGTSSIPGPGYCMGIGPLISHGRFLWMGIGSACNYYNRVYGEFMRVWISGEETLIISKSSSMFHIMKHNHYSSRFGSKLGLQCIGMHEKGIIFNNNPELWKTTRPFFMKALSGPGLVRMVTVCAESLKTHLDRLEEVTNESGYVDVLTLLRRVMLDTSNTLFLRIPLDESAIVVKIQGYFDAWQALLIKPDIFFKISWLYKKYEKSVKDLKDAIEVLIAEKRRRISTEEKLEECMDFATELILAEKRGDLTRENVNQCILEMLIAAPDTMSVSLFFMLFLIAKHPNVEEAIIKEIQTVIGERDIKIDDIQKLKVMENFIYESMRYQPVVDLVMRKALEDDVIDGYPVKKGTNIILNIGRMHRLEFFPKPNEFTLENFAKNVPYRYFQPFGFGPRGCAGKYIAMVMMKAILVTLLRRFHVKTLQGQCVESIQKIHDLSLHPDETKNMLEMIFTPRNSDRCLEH
How it was run: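 Biochem, cell-free; recombinant enzyme + specific substrate; fluorescence intensity at 0.5 h post-dose; 10 uM duplicate primary, conc. series for actives; acetonitrile = negative control/baseline; positive and negative controls on every plate.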

Measured: AC50

E-selectin (Homo sapiens), sequence (P16581 whole entry, looked up): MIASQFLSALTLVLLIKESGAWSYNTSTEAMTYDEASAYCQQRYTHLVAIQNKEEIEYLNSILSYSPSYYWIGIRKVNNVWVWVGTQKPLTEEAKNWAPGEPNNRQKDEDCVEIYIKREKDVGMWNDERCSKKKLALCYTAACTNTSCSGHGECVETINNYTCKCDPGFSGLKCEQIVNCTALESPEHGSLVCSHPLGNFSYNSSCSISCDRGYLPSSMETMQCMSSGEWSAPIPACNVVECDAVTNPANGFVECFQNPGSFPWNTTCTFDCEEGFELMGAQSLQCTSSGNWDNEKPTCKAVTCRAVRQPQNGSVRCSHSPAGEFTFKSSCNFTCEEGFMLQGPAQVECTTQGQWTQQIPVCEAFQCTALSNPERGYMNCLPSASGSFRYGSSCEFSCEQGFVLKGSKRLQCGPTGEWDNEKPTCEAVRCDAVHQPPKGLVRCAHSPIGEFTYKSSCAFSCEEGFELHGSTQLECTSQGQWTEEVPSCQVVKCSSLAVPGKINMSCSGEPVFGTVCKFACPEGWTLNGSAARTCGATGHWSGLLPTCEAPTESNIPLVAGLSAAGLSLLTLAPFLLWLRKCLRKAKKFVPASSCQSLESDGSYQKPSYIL
Tumor necrosis factor (Homo sapiens), sequence (P01375 whole entry, looked up): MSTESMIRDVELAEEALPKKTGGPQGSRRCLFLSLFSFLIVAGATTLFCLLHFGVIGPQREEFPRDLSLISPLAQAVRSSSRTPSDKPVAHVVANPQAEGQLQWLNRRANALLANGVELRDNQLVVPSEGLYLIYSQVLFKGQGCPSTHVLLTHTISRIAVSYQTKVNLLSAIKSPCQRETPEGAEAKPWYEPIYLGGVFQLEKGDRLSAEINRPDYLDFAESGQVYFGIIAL

Oc1cc2ccccc2c2ccccc12
active: [1] 7.85 µM | [2] 9.95 µM | [3] 11.6 µM | [4] 9.03 µM | CD38, CD38 (gene 952) 10 µM | CD40, CD40 (gene 958) 9.94 µM | CD69, CD69 (gene 969) 8.99 µM | [5] 7.84 µM | [6] 8.61 µM | [7] 10.8 µM | [8] 9.87 µM | [9] 3.62 µM | [10] 9.94 µM | [12] 5.31 µM | [13] 1.31 µM | [14] 0.0278 µM | [15] 0.136 µM
inactive: [11]

CN(C)C=O
inactive: [1] | [2] | [3] | [4] | CD38, CD38 (gene 952) | CD40, CD40 (gene 958) | CD69, CD69 (gene 969) | [5] | [6] | [7] | [8] | [9] | [10]

CN1CCC[C@H]1c1cccnc1
inactive: [1] | [2] | [3] | [4] | CD38, CD38 (gene 952) | CD40, CD40 (gene 958) | CD69, CD69 (gene 969) | [5] | [6] | [7] | [8] | [9] | [10]

CCCCC(CC)COC(=O)CCCCC(=O)OCc1ccccc1 (centres undefined)
inactive: [1] | [2] | [3] | [4] | CD38, CD38 (gene 952) | CD40, CD40 (gene 958) | CD69, CD69 (gene 969) | [5] | [6] | [7] | [8] | [9] | [10]

CC[C@H](c1ccc(O)cc1)[C@@H](CC)c1ccc(O)cc1
active: [1] 22.4 µM | [2] 32 µM | [3] 30.6 µM | [4] 29 µM | CD38, CD38 (gene 952) 19.1 µM | CD40, CD40 (gene 958) 20.7 µM | CD69, CD69 (gene 969) 20.6 µM | [5] 23.9 µM | [6] 17.9 µM | [7] 32.6 µM | [8] 20.2 µM | [9] 19.2 µM | [10] 31.4 µM | [16] 1.77 µM

CCCCCCCCOC(=O)CCCCCCCCC(=O)OCCCCCCCC
inactive: [1] | [2] | [3] | [4] | CD38, CD38 (gene 952) | CD40, CD40 (gene 958) | CD69, CD69 (gene 969) | [5] | [6] | [7] | [8] | [9] | [10]

CCCOC(=O)c1ccc(O)cc1
inactive: [1] | [2] | [3] | [4] | CD38, CD38 (gene 952) | CD40, CD40 (gene 958) | CD69, CD69 (gene 969) | [5] | [6] | [7] | [8] | [9] | [10] | [11] | [13]
